# Compounds without any hit were thinned out: in the full panel of roughly 83,000, 20% have a hit.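 Step 1: grow cells in 96-well plates. Step 2: add test compound at a single concentration. Step 3: incubate 48 h. Step 4: record percent growth.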 Unmarked numbers belong to inactive results. Active and inactive are the calls of the source. How the source made its calls: active means growth percent below 10; inactive means the rest.
# System: SW-620 colon
# Assay: NCI-60 one-dose screen, 48 h (100 = growth as untreated, 0 = no growth, -100 = all killed)
# Details: 10 µM
row,SMILES,growth
1,Oc1cccc(-c2nc3sccn3c2-c2ccncn2)c1,108%
2,CCOC(=O)c1cc(C(=O)c2cc(OC)c(OC)c(OC)c2)n2ccc(-c3cc[n+](CC(=O)c4cc(OC)c(OC)c(OC)c4)cc3)cc12,-64.8% (active)
3,C[C@H]1[C@H](OC(=O)CCC(=O)O)O[C@@H]2O[C@]3(C)CC[C@H]4[C@H](C)CC[C@@H]1[C@@]24OO3,30.6%
4,COc1ccc(C(=O)N/N=C/c2cc(C(F)(F)F)ccc2Cl)cc1,98.8%
5,COc1ccc(-c2cc(-c3ccc(Cl)cc3)nc(SCCCC(=O)NO)n2)cc1OC,9.88% (active)
6,CCC(=O)OC1CCC2C3CCC(=O)OC3C(C)(CCC(=O)O)CC12C (configuration not stated),-11.3% (active)
7,OCC1OC(n2ccc3c(NO)ncnc32)C(O)C1O (configuration not stated),-3.1% (active)
8,CC(C)(C)c1ccc(S(=O)(=O)N[C@H]2CC[C@H]3[C@@H]4CCc5cc(O)c([N+](=O)[O-])cc5[C@H]4CC[C@]23C)cc1,89.9%
9,COc1cc(-c2nn(-c3cccc(NC(=O)CCNc4ccc(N5CCOCC5)cc4)c3)cc2-c2ccncc2)ccc1Cl,18.6%
10,COc1cc(-c2nn(-c3cccc(NC(=O)CN4CCOCC4)c3)cc2-c2cccnc2)ccc1Cl,62.2%
11,O=C(CCCSc1nc(-c2ccccc2)cc(-c2ccc(Cl)cc2)n1)NO,17.4%
12,CC(C)N(CCOc1cccc(-c2nc3sccn3c2-c2ccnc(S(C)(=O)=O)n2)c1)C(C)C,67.1%
13,O=C(CCC(C(=O)c1ccccc1)c1ccccc1)c1ccccc1 (configuration not stated),41.9%
14,COc1ccc(-c2csc(NC(=O)c3ccc(Cc4n[nH]c(=O)c5cccnc45)cc3)n2)cc1,95.2%
15,COc1cc(-c2nn(-c3cccc(NC(=O)CCN4CCN(Cc5ccccc5)CC4)c3)cc2-c2ccncc2)ccc1Cl,2.77% (active)
16,COc1cc2cc(Oc3ccc(NC(=O)c4cc(C(F)(F)F)cc(C(F)(F)F)c4)cc3)c(C)nc2cc1OC,47.4%

row,SMILES,growth
1,C[C@]12CCC3c4ccc(O)cc4C[C@@H](CCCCCCCCCS(=O)CCCC(F)(F)C(F)(F)F)C3C1CC[C@@H]2O (some centres not stated),97.1%
2,Cc1cc(Cl)ccc1Nc1nc(C(F)(F)F)ccc1C(=O)N/N=C/c1cccc(O)c1,27.8%
3,COc1cc(C(=O)/C=C/c2c[nH]c3ccccc23)cc(OC)c1OC,37.3%
4,CCOC(=O)CC(S(=O)(=O)c1ccccc1)S(=O)(=O)c1ccccc1,8.23% (active)
5,CCNCC(=O)Nc1ccc(C(=O)OCC)cc1,97.2%
6,CCCc1cn(CC(=O)Nc2nc3ccccc3s2)nn1,99.9%
7,COc1cc2cc(Oc3ccc(NC(=O)Nc4ccc(Cl)c(C(F)(F)F)c4)cc3)c(C)nc2cc1OC,7.51% (active)
8,COc1cc(/C=C2\CCCC3=C2NC(N)=NC3c2cc(OC)c(OC)c(OC)c2)cc(OC)c1OC (configuration not stated),-22.3% (active)
9,COc1ccc(-c2cc(-c3ccc(Cl)cc3)nc(SCCCCCCC(=O)NO)n2)cc1OC,46.3%
10,COc1cc2ncnc(NC3CCC(O)CC3)c2cc1OC (configuration not stated),101%
11,COc1cc(C)ccc1Oc1nc(Nc2ccc(N3CCOCC3)cc2)ncc1NC(=O)Nc1cc(C(F)(F)F)cc(C(F)(F)F)c1,82.6%
12,CCC(C)[C@H](NC(C)=O)C(=O)N[C@@H](CCCNC(=N)N)C(=O)N[C@@H](CCCCN)C(=O)N[C@@H](CC1CCC(O)CC1)C(=O)NC(C(=O)N[C@@H](CCSC)C(=O)N[C@@H](CCCNC(=N)N)C(=O)N[C@@]1(C)CCC/C=C\CCC[C@@](C)(C(=O)NC(C(=O)N[C@@H](CCC(=O)O)C(=O)N[C@@H](CC(C)C)C(=O)N[C@H](C(=O)N[C@@H](CCC(=O)O)C(N)=O)C(C)C)[C@@H](C)O)NC(=O)[C@H](CCC(N)=O)NC(=O)[C@H](CC(C)C)NC(=O)[C@H](CC(C)C)NC1=O)[C@@H](C)O (some centres not stated),90.4%
13,CN1C(=O)C2(Nc3cc(Cl)ccc3S2)c2cc(Cl)ccc21 (configuration not stated),94%
14,CC(=O)Nc1ccc2c(c1)C(=O)c1cccc(C(=O)O)c1-2,99.8%
15,O=C(CNc1nnc(-c2cccnc2SCc2ccccc2)s1)Nc1nc(Cl)cc(Cl)n1,117%
16,CCOC(=O)c1cc(C(=O)c2cc(OC)c(OC)c(OC)c2)n2nc(C)ccc12,26.7%
